Experimental findings from the antibiotic and cytotoxicity screens of Wong et al. (2023) are described below.

Out of some 39,000 compounds screened, about 1,500 (3.8%) were called active. The sample holds actives, similar compounds and a random draw of the others, so the mix is not that of the screen.

This assay concerns HSkMC (human skeletal muscle cells). Nature of the assay: cytotoxicity call (relative viability < 0.9). Conditions: 10 µM.
For the compound `Cc1ccccc1[C@@H](c1ncccc1C)N(C)C(=O)C1CCN(CCOc2ccc3ccccc3c2)CC1`, the cytotoxicity call was “inactive”.
As for `C[C@@H]1CN([C@H](C)CO)C(=O)c2cccc(NC(=O)Nc3ccc(C(F)(F)F)cc3)c2O[C@@H]1CN(C)S(=O)(=O)c1ccc(Cl)cc1`, the entry is “inactive”; as for `Cc1noc(C)c1S(=O)(=O)Nc1ccc2c(c1)C(=O)N([C@H](C)CO)C[C@@H](C)[C@@H](CN(C)Cc1ccc(Oc3ccccc3)cc1)O2`, “inactive”.
As for `C[C@@H]1CCCCO[C@H](CN(C)S(=O)(=O)c2cccs2)[C@H](C)CN([C@H](C)CO)C(=O)c2cc(NS(C)(=O)=O)ccc2O1`, the entry is “inactive”; as for `C[C@H](CO)N1C[C@H](C)[C@H](CN(C)Cc2ccc(Cl)c(Cl)c2)Oc2ccc(NC(=O)Nc3ccc(C(F)(F)F)cc3)cc2CC1=O`, “active”; as for `C[C@H]1CN([C@@H](C)CO)C(=O)c2cccc(NC(=O)Nc3ccc(F)cc3)c2O[C@@H]1CN(C)Cc1ccc(-c2ccccc2)cc1`, “inactive”.
As for `C[C@@H]1CCCCO[C@H](CN(C)C(=O)Nc2ccccc2)[C@@H](C)CN([C@H](C)CO)C(=O)c2cc(NC(=O)Nc3ccc(F)cc3)ccc2O1`, the entry is “inactive”.
With `C[C@H]1CN([C@@H](C)CO)C(=O)Cc2cc(NC(=O)Nc3ccc(C(F)(F)F)cc3)ccc2O[C@@H]1CN(C)Cc1ccc(C(=O)O)cc1`, the cytotoxicity call was “inactive”.
On to `Cc1noc(C)c1NC(=O)Nc1ccc2c(c1)C(=O)N([C@@H](C)CO)C[C@H](C)[C@H](CN(C)C(=O)Nc1ccc(C(F)(F)F)cc1)OCCCC[C@H](C)O2`, for which the cytotoxicity call was “inactive”.
As for `COc1ccc(NC(=O)Nc2ccc3c(c2)C(=O)N([C@H](C)CO)C[C@H](C)[C@@H](CN(C)Cc2ccc(-c4ccccc4)cc2)O3)cc1`, the entry is “inactive”.
On to `C[C@@H]1CCCCO[C@H](CN(C)Cc2ccc(Cl)c(Cl)c2)[C@@H](C)CN([C@@H](C)CO)C(=O)c2cc(NC(=O)Cc3ccccc3)ccc2O1`, for which the cytotoxicity call was “inactive”.
As for `CN(C)C(=O)c1cccc(-c2cccc(-c3nc(C(=O)NC4CCCCC4)cc4c3[C@@H](CCO)N([S@](=O)C(C)(C)C)C4)c2)c1`, the entry is “inactive”; as for `COc1ccc(S(=O)(=O)Nc2ccc3c(c2)C(=O)N([C@H](C)CO)C[C@@H](C)[C@H](CN(C)S(=O)(=O)c2ccc(F)cc2)O3)cc1`, “inactive”; as for `C[C@H](CO)N1C[C@H](C)[C@H](CN(C)Cc2ccc(-c3ccccc3)cc2)Oc2ccc(NC(=O)Nc3ccc4c(c3)OCO4)cc2CC1=O`, “inactive”.
As for `COc1ccc(S(=O)(=O)N(C)C[C@@H]2OCCCC[C@H](C)Oc3ccc(NS(=O)(=O)c4ccc(Cl)cc4)cc3C(=O)N([C@H](C)CO)C[C@H]2C)cc1`, the entry is “inactive”; as for `C[C@@H]1CN([C@@H](C)CO)C(=O)Cc2cc(NS(=O)(=O)c3cccs3)ccc2O[C@H]1CN(C)Cc1ccc(Cl)c(Cl)c1`, “inactive”.
As for `CC(C)[C@@H](CC[C@@H](C)[C@H]1CC[C@H]2[C@@H]3[C@H](O)C[C@H]4C[C@@H](NCCCNCCCCN)CC[C@]4(C)[C@H]3CC[C@]12C)OS(=O)(=O)O`, the entry is “active”.
Turning to `C[C@@H]1CN([C@@H](C)CO)C(=O)c2cc(NC(=O)Nc3cccc4ccccc34)ccc2O[C@H]1CN(C)Cc1ccc(C(F)(F)F)cc1`, the cytotoxicity call was “inactive”.
As for `Cc1c(C(=O)Nc2ccc(Oc3ccnc4cc(OCC(C)(C)O)ccc34)c(F)c2)c(=O)n(-c2ccccc2)n1C`, the entry is “active”.
As for `C[C@@H]1CCCCO[C@@H](CN(C)S(=O)(=O)c2cccs2)[C@H](C)CN([C@@H](C)CO)C(=O)c2cc(NC(=O)CCC(F)(F)F)ccc2O1`, the entry is “inactive”; as for `C[C@@H]1CCCCO[C@@H](CN(C)S(=O)(=O)c2cccs2)[C@@H](C)CN([C@H](C)CO)C(=O)c2cc(NC(=O)Nc3ccc(C(F)(F)F)cc3)ccc2O1`, “inactive”.
As for `Fc1cccc(-c2csc(COc3ccccc3Cl)n2)c1`, the entry is “inactive”; as for `C[C@H]1CN([C@@H](C)CO)C(=O)c2cc(NC(=O)Cc3cn(C)c4ccccc34)ccc2O[C@H]1CN(C)Cc1ccc(Cl)c(Cl)c1`, “inactive”; as for `C[C@@H]1CN([C@@H](C)CO)C(=O)c2cccc(NS(=O)(=O)c3ccc(F)cc3)c2O[C@H]1CN(C)C(=O)Nc1cccc2ccccc12`, “active”.
Regarding `CC(C)(C)[S@](=O)N1Cc2cc(C(=O)NCCc3ccncc3)nc(-c3cccc(-c4ccccc4)c3)c2[C@@H]1CCO`, the cytotoxicity call is “inactive”.
Turning to `COc1ccc(S(=O)(=O)N(C)C[C@@H]2Oc3c(NC(=O)Nc4cccc5ccccc45)cccc3C(=O)N([C@@H](C)CO)C[C@H]2C)c(OC)c1`, the cytotoxicity call is “active”.
As for `C[C@@H]1CN([C@H](C)CO)C(=O)c2cc(C#Cc3ccccn3)cnc2O[C@@H]1CN(C)C(=O)CCN1CCCCC1`, the entry is “inactive”; as for `C[C@@H]1CN([C@@H](C)CO)C(=O)c2cc(NC(=O)Nc3cccc4ccccc34)ccc2O[C@@H](C)CCCCO[C@@H]1CN(C)Cc1ccc(C(=O)O)cc1`, “inactive”.
As for `C[C@@H]1CN([C@@H](C)CO)C(=O)c2cccc(NS(=O)(=O)c3cccs3)c2O[C@H]1CN(C)C(=O)Nc1cccc2ccccc12`, the entry is “inactive”.
As for `C[C@@H]1CCCCO[C@@H](CN(C)C(=O)C2CCCCC2)[C@H](C)CN([C@@H](C)CO)C(=O)c2cc(NS(=O)(=O)c3ccc(Cl)cc3)ccc2O1`, the entry is “inactive”; as for `CC(C)NC(=O)Nc1ccc2c(c1)C(=O)N([C@@H](C)CO)C[C@@H](C)[C@@H](CN(C)S(C)(=O)=O)OCCCC[C@@H](C)O2`, “inactive”; as for `Cc1csc(-c2nnc(Nc3ccc(Oc4ncccc4-c4ccnc(N)n4)cc3)c3ccccc23)c1`, “active”.
With `C[C@@H]1CCCCO[C@H](CN(C)Cc2ccc(C(F)(F)F)cc2)[C@H](C)CN([C@@H](C)CO)C(=O)c2cc(NC(=O)Nc3ccccc3)ccc2O1`, the cytotoxicity call is “inactive”.
As for `Cc1ccc(S(=O)(=O)Nc2ccc3c(c2)C(=O)N([C@H](C)CO)C[C@@H](C)[C@H](CN(C)Cc2ccccc2)OCCCC[C@@H](C)O3)cc1`, the entry is “inactive”; as for `C[C@H]1CN([C@@H](C)CO)C(=O)c2c(c3ccccc3n2C)-c2ccccc2CO[C@@H]1CN(C)Cc1ccccc1C(F)(F)F`, “active”.
As for `C[C@H]1CN([C@@H](C)CO)C(=O)c2ccccc2-c2ccccc2CO[C@@H]1CN(C)Cc1cccc(C(F)(F)F)c1`, the entry is “inactive”; as for `C=c1cc(C)ccc1=C1NN=C(NC(C)=O)O1`, “inactive”.
As for `O=C1CN(S(=O)(=O)Cc2ccccc2)C[C@H]2[C@H](c3ccc(C#Cc4cccc(F)c4)cc3)[C@H](CO)N12`, the entry is “active”; as for `C/C(=C\CC[C@@H](C)[C@H]1C[C@@H](O)[C@@]2(C)[C@H]3CC[C@H]4C(C)(C)[C@@H](O[C@@H]5O[C@@H](CO[C@H]6OC[C@@H](O)[C@@H](O)[C@@H]6O)[C@@H](O)[C@@H](O)[C@@H]5O)CC[C@@]45C[C@@]35C[C@@H](O)[C@]12C)C(=O)O[C@H]1O[C@@H](CO)[C@@H](O)[C@@H](O)[C@@H]1O`, “inactive”; as for `Cc1ccc(NC(=O)c2ccc(CN3CC[C@H](N(C)C)C3)c(C(F)(F)F)c2)cc1Nc1nccc(-c2cncnc2)n1`, “active”.
On to `C[C@H]1CCCCO[C@H](CN(C)C(=O)Nc2cccc3ccccc23)[C@@H](C)CN([C@@H](C)CO)C(=O)c2cc(NS(=O)(=O)c3cccs3)ccc2O1`, for which the cytotoxicity call is “inactive”.
As for `CN1CCN(Cc2ccc(NC(=O)Nc3ccc(Oc4cc(NC(=O)C5CC5)ncn4)cc3)cc2C(F)(F)F)CC1`, the entry is “active”.
For the compound `C[C@@H]1CN([C@@H](C)CO)C(=O)Cc2cc(NC(=O)Nc3ccc(C(F)(F)F)cc3)ccc2O[C@H]1CN(C)Cc1ccc2c(c1)OCO2`, the cytotoxicity call is “inactive”.
As for `CCCN(C)C[C@H]1OCCCC[C@H](C)Oc2ccc(NS(=O)(=O)c3cn(C)cn3)cc2C(=O)N([C@H](C)CO)C[C@H]1C`, the entry is “inactive”.
As for `C[C@@H]1CN([C@@H](C)CO)C(=O)c2cc(NC(=O)Nc3ccccc3)ccc2O[C@@H](C)CCCCO[C@@H]1CN(C)C(=O)Cc1ccccc1`, the entry is “inactive”; as for `C[C@H]1CN([C@@H](C)CO)C(=O)c2cc(NC(=O)c3ccncc3)ccc2O[C@H]1CN(C)Cc1ccncc1`, “inactive”; as for `C[C@H]1CCCCO[C@H](CN(C)C(=O)Nc2ccc(F)cc2)[C@@H](C)CN([C@@H](C)CO)C(=O)c2cc(NC(=O)CCC(F)(F)F)ccc2O1`, “inactive”.
As for `COc1ccc(NC(=O)N(C)C[C@H]2Oc3c(NC(=O)Nc4ccc(C(F)(F)F)cc4)cccc3C(=O)N([C@@H](C)CO)C[C@H]2C)cc1`, the entry is “inactive”.
`C[C@@H](NC(=O)C[C@@H]1CC[C@H](NC(=O)CN2CCOCC2)[C@H](CO)O1)c1ccccc1`: the cytotoxicity call was “inactive”.
Turning to `C[C@@H]1CCCCO[C@H](CN(C)C(=O)Nc2ccc(F)cc2)[C@@H](C)CN([C@@H](C)CO)C(=O)c2cc(NC(=O)CCC(F)(F)F)ccc2O1`, the cytotoxicity call was “inactive”.
On to `C[C@H](CO)N1C[C@H](C)[C@H](CN(C)Cc2ccc(C(F)(F)F)cc2)OCCCC[C@H](C)Oc2ccc(NS(C)(=O)=O)cc2C1=O`, for which the cytotoxicity call was “inactive”.
As for `O=c1cc(-c2ccccc2)[nH]c(=O)[nH]1`, the entry is “inactive”; as for `C[C@H]1CCCCO[C@H](CN(C)Cc2ccc(C(F)(F)F)cc2)[C@@H](C)CN([C@@H](C)CO)C(=O)c2cc(NS(=O)(=O)c3ccc(Cl)cc3)ccc2O1`, “active”; as for `COc1ccc(CNC(=O)[C@H](c2ccc(C)cc2)N(Cc2cccs2)C(=O)c2ccc3c(c2)OCCO3)cc1`, “active”.
As for `O=c1n(-c2ccc(F)cc2)nc2n1CCCN2`, the entry is “inactive”; as for `CO[C@@H](C(=O)N(C)C[C@H]1OCc2ccccc2-c2c(n(C)c3ccccc23)C(=O)N([C@@H](C)CO)C[C@H]1C)c1ccccc1`, “inactive”.
As for `CC(C)NC(=O)Nc1ccc2c(c1)CC(=O)N([C@@H](C)CO)C[C@H](C)[C@@H](CN(C)S(=O)(=O)c1ccc(Cl)cc1)O2`, the entry is “inactive”; as for `C[C@H](CO)N1C[C@H](C)[C@H](CN(C)C(=O)Nc2cccc3ccccc23)Oc2ncc(C#Cc3ccc(F)cc3)cc2C1=O`, “inactive”.
For the compound `C[C@@H]1CN([C@H](C)CO)C(=O)c2cc(NC(=O)Cc3ccccc3)ccc2O[C@@H](C)CCCCO[C@@H]1CN(C)Cc1ccc(Cl)c(Cl)c1`, the cytotoxicity call is “inactive”.
As for `CCCCCCCCNC[C@@H](O)[C@H](O)[C@@H](O)[C@@H](O)CO`, the entry is “inactive”; as for `C=CCC[C@H](Cc1ccc(F)cc1)C(=O)O[C@@H](CNC(=O)[C@@H](CC=C)CC(=O)N[C@H](CO)Cc1ccccc1)c1ccccc1`, “active”; as for `C[C@@H]1CN([C@H](C)CO)C(=O)c2cccc(NC(=O)NC3CCCCC3)c2O[C@H]1CN(C)Cc1ccc(C(F)(F)F)cc1`, “inactive”.
Take `COc1ccc(NC(=O)Nc2ccc3c(c2)[C@@H]2C[C@@H](CC(=O)NCc4ccncc4)O[C@H](CO)[C@@H]2O3)cc1`: the cytotoxicity call is “inactive”.
On to `CN(C)C(=O)C[C@H]1CC[C@@H](NC(=O)C2CCOCC2)[C@H](CO)O1`, for which the cytotoxicity call was “inactive”.
As for `COC(=O)c1c2oc(c1C(=O)OC)C(=O)N(C)Cc1cn(nn1)C[C@H](Cc1ccccc1)NC(=O)N[C@H](CO)CC2`, the entry is “inactive”.
On to `C[C@H]1O[C@@H](O[C@H]2[C@@H](O)C[C@H](O[C@H]3[C@@H](O)C[C@H](O[C@H]4CC[C@@]5(C)[C@H](CC[C@@H]6[C@@H]5C[C@@H](O)[C@@]5(C)[C@@H](C7=CC(=O)OC7)CC[C@]65O)C4)O[C@@H]3C)O[C@@H]2C)C[C@H](O)[C@@H]1O`, for which the cytotoxicity call is “active”.
